# The whole screen tested about 360,000 compounds, of which about 7,300 (2%) were called active. This excerpt belongs to a sample that is enriched for actives. A number with no mark means an inactive call. Cut-off read from the data, not from the text of the source: active = inhibition above about 50%; inactive = the rest.
# Assay: blockers of TWEAK-induced Fn14 reporter activity – luciferase reporter cells, uHTS, primary screen (AID 1159606)
# Details: TWEAK-stimulated Fn14 reporter cells, luciferase luminescence, 8 h; at 10 µM; hits give high values
row,Structure (SMILES),inhibition
1,CCCCN(C(=O)C1=NN(c2cc(C)ccc2C)C(=O)CC1)c1c(N)n(CCC)c(=O)[nH]c1=O,4.67%
2,Cc1ccc(-n2c(SCC(=O)N3CCC(C(=O)O)CC3)nc3ccccc3c2=O)cc1C,58.6% (active)
3,CCCn1c(N)c(C(=O)CSc2nnc(Cc3cccs3)n2C2CC2)c(=O)[nH]c1=O,-4.97%
4,Cn1nnnc1SCC(=O)Nc1ccccc1C(=O)NC1CC1,-4.44%
5,Cc1ccc(N(CC(=O)NC2CCCCC2)C(=O)CCCC(=O)Nc2ccccn2)c(C)c1,-5.23%
6,COc1ccc(CCNC(=O)c2ccccc2-c2ccccc2C(=O)O)cc1OC,4.96%
7,O=C(Nc1ccc2c(c1)OCCO2)C1c2ccccc2OCC(=O)N1Cc1ccccn1 (centres undefined),-0.53%
8,Cc1nn(-c2ccccc2)c(=O)c2noc(C)c12,2.03%
9,Cc1ccc(NS(=O)(=O)c2cc3c(cc2Br)NC(=O)CO3)cc1C,19.6%
10,O=C(Nc1ccc(CSc2ccccc2)cc1)c1ccc(CN2CCOCC2)cc1,62.3% (active)
11,CCOc1ccccc1/C=N/Nc1nc2ccccc2o1,15.2%
12,COc1ccc(OC)c(C(=O)c2coc3ccc(OC)cc23)c1,67.6% (active)
13,CC(NC(=O)CN1CCN(Cc2ccc(Cl)cc2)C1=O)c1ccc2c(c1)OCCO2 (centres undefined),13.5%
14,CCCCc1cc(=O)oc2c(C)c(OCC(=O)N3CCC(C(N)=O)CC3)ccc12,-5.28%
15,Cc1cc([N+](=O)[O-])nn1CC(=O)Nc1ccc(Cc2ccncc2)cc1,8.17%
16,Cc1ccc2c(c1)N(CCCC(=O)NCc1cccnc1)C(=O)CO2,7%
17,COc1ccc(S(=O)(=O)Nc2ccc3oc(C)c(C(C)=O)c3c2)cc1,54.4% (active)
18,COc1ccc(N/C=C(\C2OC(=O)c3ccccc32)[N+](=O)[O-])cc1 (centres undefined),9.49%
19,Cc1ccc(NC2CCCN(C(=O)CCC3(C)CC3)C2)cc1C (centres undefined),-13.8%
20,Cc1cc(Cl)c(S(=O)(=O)Nc2ccc3c(c2)OCCO3)cc1OCC(N)=O,86.8% (active)
21,O=C(c1ccc2c(c1)C(=O)N(c1ccc(Cl)cc1)C2=O)N1CCN(c2ccccn2)CC1,-12.4%
22,COc1ccc(CCN2CC(C(=O)NCCN3CCNC3=O)CCC2=O)cc1 (centres undefined),-4.1%
23,Cc1cc(C(=O)COc2ccccc2Cl)c(C)n1C1CC1,-10.6%
24,Cc1cccc(NC(=O)C2CC(=O)OC23CCCC3)c1 (centres undefined),14.4%

row,Structure (SMILES),inhibition
1,CC(=O)N1CCCc2cc(S(=O)(=O)CCC(=O)N3CCN(c4ccccc4)CC3)ccc21,-26.2%
2,Cc1ccc(OCC(=O)Nc2ccc(NC(=O)c3cccs3)cc2)c(C)c1,-68.7%
3,CC(C)(C)C1CCC(=O)N2CCC[C@]2(c2ccccc2)C1 (some centres undefined),-2.82%
4,CC(C)(C)OC(=O)C[C@@H]1C/C=C\C[C@@H](CC(=O)NCCO)C(=O)N[C@H](Cc2c[nH]c3ccccc23)COC1=O,-8.05%
5,OCCc1ccc(NCCc2ccco2)cc1,-21.3%
6,O=C(CNS(=O)(=O)c1cccc(C(F)(F)F)c1)Nc1ccccc1F,-3.29%
7,COCCc1nn2c(=O)cc(COC(=O)c3cc(OC)c(OC)c(OC)c3)nc2s1,2.03%
8,CCc1ccc(Oc2coc3cc(OC(=O)c4cc5ccccc5oc4=O)ccc3c2=O)cc1,-16.7%
9,O=C(CNC(=O)c1cccnc1)N/N=C/c1cc(Br)c(O)c(Br)c1,-15.2%
10,COCC1CCCCN1C(=O)c1cc(COc2ccc(C)c(C)c2)on1 (centres undefined),-33.8%
11,COCCCn1c(-c2cccs2)nc2nc3ccccc3nc21,34.3%
12,CC(=O)N1CCCc2cc(S(=O)(=O)N3CCCC(C(=O)N4CCN(c5cccc(Cl)c5)CC4)C3)ccc21 (centres undefined),87.5% (active)
13,COc1ccc(C(C#N)=C2C=CC(=NO)c3ccccc32)cc1,88% (active)
14,COc1ccc(-c2nn(C)c(=O)c3ccccc23)cc1NC(=O)COc1ccccc1,71.2% (active)
15,CCOC(=O)c1sc(NC(=O)c2sc(C)nc2C)nc1C,-39.5%
16,CCSc1nsc(NC(=O)Nc2cccc(C(C)=O)c2)n1,87.9% (active)
17,Cc1ccc(Cc2c(-c3ccc(Cl)cc3)nc3c4ccccc4ccn23)cc1,22%
18,C#Cc1ccc([C@@H]2C=C(C(=O)O)O[C@H](OCCCCO)C2)cc1,-4.22%
19,COc1ccc(NC(=O)CN2C(=O)NC(C)(c3ccccc3)C2=O)cn1 (centres undefined),-0.71%
20,Cc1ccc(C)c(N2CCN(C(=O)CCCCn3c(=O)[nH]c4ccccc4c3=O)CC2)c1,50.3% (active)
21,CCOc1ccc(NC(=O)CN(C)C(=O)CSc2ccccc2)cc1OCC,2.8%
22,Cc1nc(N)nc(Cl)c1CCC1OCCO1,-6.2%
23,COc1ccc(CC(=O)Nc2ccccc2NC(=O)c2ccco2)cc1OC,-18.6%
24,CCCc1nc(NCc2ccc3c(c2)OCO3)c2nnn(Cc3ccccc3Cl)c2n1,-10.6%

row,Structure (SMILES),inhibition
1,COc1ccc(C2(C)ON(c3ccccc3C(F)(F)F)C2=O)cc1 (centres undefined),-8.35%
2,CCC(Sc1nncn1C)C(=O)Nc1nnc(-c2ccc(Cl)cc2)s1 (centres undefined),2.15%
3,COc1ccc(-c2cc3nc(NCCOc4ccccc4)ccn3n2)cc1,5.16%
4,Cc1nn(-c2ccccc2)c(C)c1NC(=O)COC(=O)c1cc(Cl)ccc1O,1.71%
5,COc1ccc(/C=C/c2noc(-c3ccccc3OC(C)=O)n2)cc1,48.5%
6,CCCCN1Cc2c(nc3cc(-c4ccccc4)[nH]n3c2=O)C1=O,1.25%
7,CC(C)Nc1ncnc2c1ncn2[C@H]1CN(Cc2ccncc2)C[C@@H](CO)O1,-31.2%
8,O=c1c(/C=N/O)coc2ccc(Cl)cc12,-3.08%
9,CN1CCN(c2ccc3c(c2)OC[C@H](Cc2ccccc2)NS3(=O)=O)CC1,-3.51%
10,N/C(=N\OC(=O)CCC1CCCCC1)c1ccccn1,18.4%
11,CC(C)(C)NC(=O)CN(C(=O)c1csnn1)c1ccccc1-c1ccccc1,-13.7%
12,CC(=O)c1cccc(-c2cnc3c(NC=O)cc(-c4ccc(N(C)C)cc4)cn23)c1,19.9%
13,COc1ccc(CCNC(=O)C2CCCN(Cc3nc(-c4cccc(Cl)c4)oc3C)C2)cc1OC (centres undefined),25.8%
14,C[C@@H]1CN([C@@H](C)CO)C(=O)c2cc(NS(C)(=O)=O)ccc2O[C@@H](C)CCCCO[C@H]1CN(C)C(=O)Nc1ccc2c(c1)OCO2,-5.22%
15,c1nnc2c3c4c(sc3ncn12)CCC4,58.9% (active)
16,COc1ccc(CCNc2cc(N3CCN(C(=O)c4ccccc4OC)CC3)ccc2[N+](=O)[O-])cc1OC,94.3% (active)
17,O=C(Nc1ccccc1)Nc1nnc(COc2ccccc2F)s1,-8.31%
18,CC(C)OC(=O)c1ccc(NCc2cc(O)ccc2O)cc1Cl,102% (active)
19,O=C(CCc1ccccc1)Nc1cccc(-c2nnc(-c3ccco3)o2)c1,52.6% (active)
20,Cc1ccc(Cn2nnc3c(=O)[nH]c(C4CCN(S(=O)(=O)/C=C/c5ccccc5)CC4)nc32)cc1,50.3% (active)
21,O=C(COc1ccc(-n2cnnn2)cc1)Nc1ccccc1Cl,-14.3%
22,O=C(CSc1cccc2cccnc12)N/N=C/c1cccnc1,73.4% (active)
23,Cc1ccc2nc(SC(C)C(=O)NCc3ccco3)[nH]c2c1 (centres undefined),46%
24,O=C(Nc1ccc(N2CCCC2=O)cc1)c1cncc(Br)c1,50.3% (active)

row,Structure (SMILES),inhibition
1,O=C(Nc1cccc(S(=O)(=O)N2CCCC2)c1)c1cncc(Br)c1,13.2%
2,COc1ccc(OC)c(C(=O)c2coc3ccc(O)c(CN4CCOCC4)c23)c1,28.4%
3,COc1cc2c(C(=O)O)c(C)n(C)c2c2ccccc12,14%
4,COc1cccc(C2c3[nH]c4ccccc4c3CCN2Cc2cccc(C)n2)c1 (centres undefined),1.39%
5,CS(=O)(=O)Nc1cccc(-c2cn3ccccc3n2)c1,-6.02%
6,O=C(NCc1ccccc1)C1c2ccccc2OCC(=O)N1C1CC1 (centres undefined),4.34%
7,CC(C)CN(C(=O)CSc1ncnc2sccc12)C1CCS(=O)(=O)C1 (centres undefined),4.56%
8,C/C=C(/C)C(=O)OC1Cc2c(ccc3ccc(=O)oc23)OC1(C)C (centres undefined),94.7% (active)
9,CC(=O)c1c(C)oc2ccc(NS(=O)(=O)c3ccccc3)cc12,21.6%
10,COC(=O)C(C)N(C#N)c1nc(C)nc(C)n1 (centres undefined),-3.55%
11,NC(N)=Nc1nc(-c2ccccc2)c2cc(Cl)ccc2n1,-9.76%
12,C=CCNc1nc(N)c(C(=C(C#N)C#N)c2ccccc2)s1,17.7%
13,O=C(Nc1cccc(Cl)c1)C1CCCN(c2cnccn2)C1 (centres undefined),-12.7%
14,COc1ccc(NC(=O)CSCc2ccc([N+](=O)[O-])cc2)cc1OC,6.35%
15,CC(NC(=O)COC(=O)Cn1cc(C(F)(F)F)ccc1=O)c1ccccc1 (centres undefined),19.7%
16,CC(C)=CCCC1(C)C=Cc2c(ccc3c2[nH]c2cc(O)c(C)cc23)O1 (centres undefined),67% (active)
17,CN(C)S(=O)(=O)N1CCN(c2ccc([N+](=O)[O-])cc2)CC1,-16%
18,CC(=O)c1c(C)n(-c2ccc(C)cc2)c2ccc(O)cc12,15.6%
19,OCCC1CN(Cc2ccc(Oc3ncccn3)cc2)CCN1CCc1ccccc1 (centres undefined),75.5% (active)
20,CCN(CC)c1ncnc2c1ncn2[C@H]1CN(Cc2cccs2)C[C@@H](CO)O1,-23.3%
21,CC(=O)N1Cc2cc(C(=O)NCc3cccc(F)c3)nc(-c3cccc(C4=CCCCC4)c3)c2[C@H]1CCO,24.6%
22,O=S1(=O)CC(N2CCN(CCO)CC2)CN1Cc1cn(Cc2ccc(Cl)cc2)nn1 (centres undefined),-0.1%

# — PubChem BioAssay AID1159606 (Sanford-Burnham Center for Chemical Genomics, 2016)
